# High-throughput results: PubChem BioAssay, NMMLSC
# MEKK2 mut-MEK5 = signal of MEK5 binding to mutant human MEKK2 PB1 domain | bead flow cytometry, Alexa488-MEK5 binding to MEKK2 mutant | percent response, % at 10 µM | 290,000 tested, 0.35% active; in the data active = percent response above about 24%, passing the limit was not always enough
# MEKK3 PB1 HTS = raises or lowers MEK5 binding to the human MEKK3 PB1 domain; bead-based flow cytometry, Alexa488-MEK5 binding to MEKK3; actives lie on both sides; 0 = blocked by unlabeled MEK5, 100 = vehicle; binding response (% of control), % at 10 µM; AID 1529; Q99759; 290,000 tested, 1.4% active;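 active = binding response more than 3 SD above or below the average of its plate-row segment, actives on both sides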;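 note: Alexa488 bead fluorescence after subtracting the streptavidin-only scavenger bead signal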
# GRK2 aptamer HTS = human GRK2 inhibition via aptamer displacement. bead flow cytometry, FAM-aptamer displacement from GRK2. AID 488847. 330,000 tested, 0.59% active. P25098. inhibition of aptamer binding, % at 10 µM;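 active = inhibition of aptamer binding above 40%, roughly 3 SD of noise, on plates passing a quality check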;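 note: median bead fluorescence of bound FAM aptamer so fluorescent compounds give negative values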
# MEKK2wt PB1 HTS = raises or lowers MEK5 binding to wildtype human MEKK2 PB1 domain; Q9Y2U5; bead flow cytometry, Alexa488-MEK5 binding to MEKK2 WT; actives lie on both sides; binding response (% of control), % at 10 µM; 290,000 tested, 1.1% active; AID 1531; in the data active = binding response below about 67% or above about 130%
# B2AR ag = human beta-2 adrenergic receptor agonism by FAP. Am2.2-beta2AR cells, FAP receptor internalization, flow cytometry. response, % (no concentration beside the values). 340,000 tested, 0.43% active;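 active = response above a set limit, near 3 SD of response in nonfluorescent compounds, cut at about 42% in these data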
# Target sequence (P07550 whole entry, looked up): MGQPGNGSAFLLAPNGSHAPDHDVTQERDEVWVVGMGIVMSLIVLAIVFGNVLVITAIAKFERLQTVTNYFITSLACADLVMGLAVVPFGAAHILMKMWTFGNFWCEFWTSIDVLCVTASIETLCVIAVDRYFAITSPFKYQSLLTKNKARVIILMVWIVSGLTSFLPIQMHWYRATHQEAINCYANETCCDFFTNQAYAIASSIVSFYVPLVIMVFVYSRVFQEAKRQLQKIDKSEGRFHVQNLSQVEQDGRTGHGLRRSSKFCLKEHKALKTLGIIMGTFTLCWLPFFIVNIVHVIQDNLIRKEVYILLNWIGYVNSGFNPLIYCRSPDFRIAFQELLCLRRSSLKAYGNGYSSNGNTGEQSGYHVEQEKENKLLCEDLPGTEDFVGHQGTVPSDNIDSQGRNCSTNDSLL
# MEKK2wt confirm = raises or lowers MEK5 binding to wildtype human MEKK2, retest; shares compounds with MEKK3 PB1 HTS; bead flow cytometry, Alexa488-MEK5 binding to MEKK2 WT; actives lie on both sides; binding response (% of control), % at 10 µM; 5,900 tested, 2.4% active; AID 1892; in the data active = binding response below about 16% or above about 210%; inactive = in between
# MEKK2mut confirm = signal of MEK5 binding to mutant human MEKK2, retest; AID 1893; bead flow cytometry, Alexa488-MEK5 binding to MEKK2 mutant; percent response, % at 10 µM; shares compounds with MEKK3 PB1 HTS; 5,900 tested, 2% active; in the data active = percent response mostly above about 71%, no sharp cut-off; inactive = mostly below about 38%;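 note: higher means compound restores mutant binding toward wildtype level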
# MEKK3-MEK5 inh = MEKK3-MEK5 PB1 inhibition, single concentration confirmation; shares compounds with MEKK3 PB1 HTS; bead flow cytometry, Alexa488-MEK5 binding to MEKK3; active compounds read low; 5,900 tested, 1.8% active; binding response (% of control), % at 10 µM;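 active = binding response below 72% of control, or above a set upper limit, though filed actives all read lower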;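 note: 100% = DMSO only wells and 0% = binding blocked by excess unlabeled MEK5; lower values mean stronger disruption of MEK5 binding to MEKK3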
# Active calls of the source: *; i = inactive; . = no result shown; [ ] = dose if it differs, or a comment. Compounds with a hit are over-represented: about 2.9% of the library has one in this group of screens.
SMILES,MEKK2 mut-MEK5,MEKK3 PB1 HTS,GRK2 aptamer HTS,MEKK2wt PB1 HTS,B2AR ag,MEKK2wt confirm,MEKK2mut confirm,MEKK3-MEK5 inh
COc1cccc(N2CCN(C(=O)NC3CCCCC3)CC2)c1,4,104,0,106,1,.,.,.
CC(=O)O[C@H]1[C@H](C)OC=C[C@@H]1OC(C)=O,9,106,0,151*,0,109,6,103
CCCCNC(=S)Nc1ccccc1F,25*,111,4,108,1,108,0,101
Cc1ccc2nc3c(c(N)c2c1)CCN3C,11,106,0,113,7,.,.,.
O=C(O)c1ccc2nc(CO)[nH]c2c1,-16,2.0*[inhibitor],0,2.0*[inhibitor],1,107,0,102
Cc1cccc(C(=O)Nc2sc3c(c2C(=O)O)CCC3)c1,-14,75*[inhibitor],1,84,10,96,-8,98
COc1ccc(CCNC(=O)Cn2ccc3c(OC)cccc3c2=O)cc1OC,-3,97,1,96,-4,.,.,.
CCOC(=O)C1=C(NC(=S)NC(=O)c2ccccc2)c2ccccc2CC1(C)CC (configuration not stated),1,94,1,30*[inhibitor],22,98,0,101
O=C(CC(O)c1ccccc1)Nc1ccccn1 (configuration not stated),.,.,.,.,-6,.,.,.
COc1cc(C2NC(=O)NC(C)=C2C(=O)OCC2CCCCC2)ccc1O (configuration not stated),1,98,0,98,-12,.,.,.
CCOc1ccc(-n2c(COc3ccccc3)nnc2SCC(N)=O)cc1,5,122*,0,106,-4,98,-2,103
Cc1ccc(OCC(=O)N(Cc2ccco2)c2c(N)n(Cc3ccccc3)c(=O)[nH]c2=O)cc1C,.,.,0,.,-1,.,.,.
Cc1noc(/C=C/c2cccs2)c1S(=O)(=O)N1CCC(C(=O)NCCCN2CCC(C)CC2)CC1,57*,106,0,186*,2,115,7,103
O=c1sc2ccccc2c(=O)n1Cc1ccccc1F,6,139*,2,125,-6,105,4,104
O=C(Cn1cc(C(F)(F)F)cc(Cl)c1=O)Nc1cccc(Cl)c1,-7,71,0,79,-10,.,.,.
CCCOc1ccc(C(=O)NCCC(=O)NCCCC(=O)O)cc1,22,130*,0,124,-13,100,1,95
CSC(=NC#N)N1CCN(C(=NC#N)SC)CC1,-60,2.0*[inhibitor],0,1.0*[inhibitor],5,98,-6,99
CCC(C)(C)c1ccc(OCCCC[n+]2ccccc2)c(C(C)(C)CC)c1,41,109,0,185*,7,199,65,110
COc1ccc(C)cc1NC(=O)CC(NC(C)=O)c1ccccc1 (configuration not stated),1,135*,0,116,2,102,-7,99
COc1cccc(CCNS(=O)(=O)CCNC(=O)c2cccc(OC)c2)c1,.,.,0,.,11,.,.,.
COc1ccc(-n2nc(C(=O)NCC(=O)NCCN(C)C)c3ccccc3c2=O)c(OC)c1,10,109,0,112,6,.,.,.
CCOC(=O)c1c(NC(=O)CNCC(O)CO)sc(C)c1C (configuration not stated),0,101,5,101,-5,.,.,.
Cc1cc(NCCCN(C)C)n2nc(-c3cccs3)cc2n1,26*,112,0,107,0,107,-2,104
COc1ccccc1CNC(=O)CSc1ccccc1,-2,97,1,95,-3,.,.,.
